The whole screen tested about 5,500 compounds, of which about 2,000 (36%) were called active. Not shown: some 18% with an inconclusive outcome. The list shows a part of the results. Unmarked numbers belong to inactive results. Rule as the data show it: active = normalized growth mostly below about 0.91 (no sharp cut-off); inconclusive = no clear call, values can overlap the other calls; inactive = mostly above about 0.92.
Test: chemical genetic growth profiling, strain panel (AID 1159580);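 also: tested at 20 µM; growth read once vehicle control cultures reached saturation at 30 °C; 1 = growth at the plate median or of vehicle wells; lower values mean less growth of the strain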
Conditions: S. cerevisiae deletion strains, growth OD

Question: Which results are given for `CC[C@H](C)C(=O)O[C@H]1CCC=C2C=C[C@H](C)[C@H](CC[C@@H]3C[C@@H](O)CC(=O)O3)[C@H]21`?
Answer: normalized growth (locus YAL040C, strain CLN3, stronger effect = lower value): 1.01; normalized growth (locus YCL061C, strain MRC1 (second series), stronger effect = lower value): 0.995; normalized growth (locus YDR363W, strain ESC2, stronger effect = lower value): 1.02; normalized growth (locus YER002W, strain NOP16, stronger effect = lower value): 0.976; normalized growth (locus YJR075W, strain HOC1, stronger effect = lower value): 0.988; normalized growth (locus YNL128W, strain TEP1, stronger effect = lower value): 0.947; normalized growth (locus YNL175C, strain NOP13, stronger effect = lower value): 0.985; normalized growth (locus YNL197C, strain WHI3, stronger effect = lower value): 0.987; normalized growth (locus YNL224C, strain SQS1, stronger effect = lower value): 0.98; normalized growth (locus YNL322C, strain KRE1, stronger effect = lower value): 0.995; normalized growth (locus YOR083W, strain WHI5 (second series), stronger effect = lower value): 0.999; normalized growth (locus YPL241C, strain CIN2, stronger effect = lower value): 0.994

Question: What does the source list for `CCC(C)C(=O)O[C@H]1C[C@H](O)C=C2C=C[C@H](C)[C@H](CC[C@@H](O)C[C@@H](O)CC(=O)O)C21` (some centres not stated)?
Answer: normalized growth (locus YAL021C, strain ccr4, stronger effect = lower value): 1.02; normalized growth (locus YAL026C, strain drs2, stronger effect = lower value): 1.03; normalized growth (locus YAL030W, strain snc1, stronger effect = lower value): 1; normalized growth (locus YBL061C, strain skt5, stronger effect = lower value): 1.01; normalized growth (locus YBR009C, strain hhf1, stronger effect = lower value): 0.966; normalized growth (locus YBR023C, strain chs3, stronger effect = lower value): 1.02; normalized growth (locus YBR171W, strain sec66, stronger effect = lower value): 1; normalized growth (locus YBR231C, strain swc5, stronger effect = lower value): 0.976; normalized growth (locus YBR279W, strain paf1, stronger effect = lower value): 1.02; normalized growth (locus YCL011C, strain gbp2, stronger effect = lower value): 1.02; normalized growth (locus YCL016C, strain dcc1, stronger effect = lower value): 1.03; normalized growth (locus YCL061C, strain MRC1, stronger effect = lower value): 1.01; normalized growth (locus YCL069W, strain vba3, stronger effect = lower value): 1.01; normalized growth (locus YCR088W, strain abp1, stronger effect = lower value): 1; normalized growth (locus YDL005C, strain med2, stronger effect = lower value): 1.03; normalized growth (locus YDL040C, strain nat1, stronger effect = lower value): 0.993; normalized growth (locus YDR001C, strain nth1, stronger effect = lower value): 1.01; normalized growth (locus YDR069C, strain doa4, stronger effect = lower value): 1.01; normalized growth (locus YDR137W, strain rgp1, stronger effect = lower value): 1.3 [resistant] (active); normalized growth (locus YDR159W, strain sac3, stronger effect = lower value): 0.937; normalized growth (locus YDR195W, strain ref2): 0.952; normalized growth (locus YDR297W, strain sur2, stronger effect = lower value): 1.01; normalized growth (locus YDR334W, strain swr1, stronger effect = lower value): 0.994; normalized growth (locus YDR335W, strain msn5, stronger effect = lower value): 1.02; normalized growth (locus YDR392W, strain spt3, stronger effect = lower value): 0.987; normalized growth (locus YEL003W, strain gim4, stronger effect = lower value): 1.02; normalized growth (locus YEL037C, strain rad23, stronger effect = lower value): 1.02; normalized growth (locus YEL061C, strain CIN8 (second series), stronger effect = lower value): 0.986; normalized growth (locus YER015W, strain faa2, stronger effect = lower value): 1; normalized growth (locus YER016W, strain bim1, stronger effect = lower value): 1.06; normalized growth (locus YER111C, strain swi4, stronger effect = lower value): 1.02; normalized growth (locus YER155C, strain BEM2 (second series), stronger effect = lower value): 1.02; normalized growth (locus YFR010W, strain ubp6, stronger effect = lower value): 0.995; normalized growth (locus YGL167C, strain pmr1, stronger effect = lower value): 1; normalized growth (locus YGL173C, strain kem1, stronger effect = lower value): 1.02; normalized growth (locus YGL227W, strain vid30, stronger effect = lower value): 1; normalized growth (locus YGL240W, strain doc1, stronger effect = lower value): 1.04; normalized growth (locus YGL253W, strain hxk2, stronger effect = lower value): 1.02; normalized growth (locus YHR013C, strain ard1, stronger effect = lower value): 1.02; normalized growth (locus YHR027C, strain rpn1, stronger effect = lower value): 1.01; normalized growth (locus YHR030C, strain SLT2, stronger effect = lower value): 0.977; normalized growth (locus YHR079C, strain IRE1, stronger effect = lower value): 0.975; normalized growth (locus YHR142W, strain chs7, stronger effect = lower value): 1.02; normalized growth (locus YJL092W, strain hpr5, stronger effect = lower value): 1.01; normalized growth (locus YJL095W, strain BCK1 (second series), stronger effect = lower value): 1.02; normalized growth (locus YJL095W, strain BCK1, stronger effect = lower value): 0.965; normalized growth (locus YJL115W, strain asf1, stronger effect = lower value): 1.01; normalized growth (locus YJL129C, strain trk1, stronger effect = lower value): 1.02; normalized growth (locus YJL154C, strain vps35, stronger effect = lower value): 1.01; normalized growth (locus YJL164C, strain tpk1, stronger effect = lower value): 1.01; normalized growth (locus YJL166W, strain qcr8, stronger effect = lower value): 0.992; normalized growth (locus YJL187C, strain SWE1, stronger effect = lower value): 1.01; normalized growth (locus YJR066W, strain TOR1, stronger effect = lower value): 0.907; normalized growth (locus YKL160W, strain elf1, stronger effect = lower value): 1.05; normalized growth (locus YKR026C, strain gcn3, stronger effect = lower value): 0.99; normalized growth (locus YKR091W, strain srl3, stronger effect = lower value): 1; normalized growth (locus YLL001W, strain dnm1, stronger effect = lower value): 0.961; normalized growth (locus YLL026W, stronger effect = lower value): 1; normalized growth (locus YLL041C, strain sdh2, stronger effect = lower value): 0.991; normalized growth (locus YLR027C, strain aat2, stronger effect = lower value): 1; normalized growth (locus YLR113W, strain HOG1, stronger effect = lower value): 1; normalized growth (locus YLR221C, strain rsa3, stronger effect = lower value): 0.998; normalized growth (locus YLR258W, strain gsy2, stronger effect = lower value): 1.03; normalized growth (locus YLR262C, strain YPT6 (second series), stronger effect = lower value): 1.12; normalized growth (locus YLR320W, strain mms22, stronger effect = lower value): 0.963; normalized growth (locus YLR342W, strain FKS1, stronger effect = lower value): 1.02; normalized growth (locus YLR357W, strain rsc2, stronger effect = lower value): 1; normalized growth (locus YLR370C, strain arc18, stronger effect = lower value): 1.02; normalized growth (locus YLR384C, strain iki3, stronger effect = lower value): 0.991; normalized growth (locus YML120C, strain ndi1, stronger effect = lower value): 1.02; normalized growth (locus YMR058W, strain fet3, stronger effect = lower value): 1.01; normalized growth (locus YMR125W, strain sto1, stronger effect = lower value): 1.04; normalized growth (locus YMR129W, stronger effect = lower value): 1; normalized growth (locus YMR205C, strain PFK2, stronger effect = lower value): 0.972; normalized growth (locus YMR231W, strain pep5, stronger effect = lower value): 1; normalized growth (locus YNL071W, strain lat1, stronger effect = lower value): 1; normalized growth (locus YNL183C, strain NPR1, stronger effect = lower value): 0.902; normalized growth (locus YNL209W, strain ssb2, stronger effect = lower value): 1.01; normalized growth (locus YNL248C, strain rpa49, stronger effect = lower value): 1.03; normalized growth (locus YNL322C, strain KRE1 (second series), stronger effect = lower value): 1.06; normalized growth (locus YNR049C, strain mso1, stronger effect = lower value): 1.01; normalized growth (locus YOR001W, strain rrp6, stronger effect = lower value): 0.992; normalized growth (locus YOR070C, strain gyp1, stronger effect = lower value): 1; normalized growth (locus YOR080W, strain dia2, stronger effect = lower value): 0.999; normalized growth (locus YOR083W, strain WHI5, stronger effect = lower value): 1.01; normalized growth (locus YOR106W, strain vam3, stronger effect = lower value): 1.04; normalized growth (locus YOR231W, strain MKK1, stronger effect = lower value): 0.954; normalized growth (locus YOR265W, strain rbl2, stronger effect = lower value): 1; normalized growth (locus YOR270C, strain vph1, stronger effect = lower value): 0.946; normalized growth (locus YOR290C, strain snf2, stronger effect = lower value): 1.05; normalized growth (locus YPL051W, strain arl3, stronger effect = lower value): 1.06; normalized growth (locus YPL078C, strain atp4, stronger effect = lower value): 1.05; normalized growth (locus YPL106C, strain sse1, stronger effect = lower value): 1.02; normalized growth (locus YPL240C, strain hsp82, stronger effect = lower value): 1.01; normalized growth (locus YPL256C, strain CLN2, stronger effect = lower value): 1.01
